From PubChem BioAssay (NCI) come the findings set out here.

Values joined by “and” are separate entries in the source; they are usually repeats but may differ in a detail not shown here. Equal entries are not always repeated. The panel holds about 83,000 compounds, 20% with a hit somewhere; the sample as a whole holds those more often.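 The test compound was applied at a single concentration to cells in 96-well plates for 48 hours, and percent growth was recorded.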 A number with no mark means an inactive call. Active and inactive are the calls of the source. How the source made its calls: active means growth percent below 10; inactive means the rest.

Among the test systems are SR leukemia; RPMI-8226 leukemia; OVCAR-8 ovarian; OVCAR-5 ovarian; OVCAR-4 ovarian; SK-OV-3 ovarian; IGROV1 ovarian; OVCAR-3 ovarian; HS 578T breast; NCI/ADR-RES ovarian; T-47D breast; BT-549 breast; MDA-MB-435 melanoma; SW-620 colon; MCF7 breast; HCT-116 colon; HCC-2998 colon; KM12 colon.
Assay in all cases: NCI-60 one-dose screen, 48 h (100 = growth as untreated, 0 = no growth, -100 = all killed)
Holding throughout (conditions): 10 µM unless noted

As for `Cn1c(=O)c2[nH]c(CCCCCCCCc3nc4ccccc4[nH]3)nc2n(C)c1=O`, the growth was 43.5% and 45.4% in the assay on SR leukemia; 52.2% in the assay on RPMI-8226 leukemia; 58.9% and 69.2% in the assay with OVCAR-8 ovarian; 106% and 91.2% with OVCAR-5 ovarian; 23.5% and 50.2% in the assay on OVCAR-4 ovarian; 95.4% and 94% in the assay with SK-OV-3 ovarian. Moreover, the growth is 100% and 85.9% with IGROV1 ovarian; 88.1% and 66.6% in the assay on OVCAR-3 ovarian; 109% and 85.6% with HS 578T breast; 87.6% and 94.4% with NCI/ADR-RES ovarian; 46.6% and 44% in the assay on T-47D breast; 46.1% and 54.1% in the assay with BT-549 breast. In addition, the growth in the assay on MDA-MB-435 melanoma is 37% and 52.2%; in the assay with SW-620 colon, 91.7% and 91.2%; with MCF7 breast, 45.2% and 50.7%; in the assay with HCT-116 colon it was 40.9% and 56%; in the assay on HCC-2998 colon, 59.2% and 86.5%; in the assay with KM12 colon, 83.6% and 91.1%.

For `CC[N+](CC)(CC(=O)Nc1c(C)cccc1C)Cc1ccccc1`, the growth was 92.4% in the assay on SR leukemia; 74% and 113% in the assay with RPMI-8226 leukemia; 95.2% and 105% with OVCAR-8 ovarian; 119% and 99.1% in the assay on OVCAR-5 ovarian; 80.4% and 105% in the assay with OVCAR-4 ovarian; 102% and 107% in the assay on SK-OV-3 ovarian. Moreover, the growth in the assay with IGROV1 ovarian is 85.4% and 94.5%; with OVCAR-3 ovarian, 104% and 109%; in the assay on HS 578T breast it was 109%; with NCI/ADR-RES ovarian it was 90.3% and 102%; in the assay with T-47D breast, 86.9% and 95.1%; in the assay with BT-549 breast, 63.8% and 106%. Besides, the growth with MDA-MB-435 melanoma was 94.7% and 99.3%; in the assay with SW-620 colon it was 90.1% and 97.1%; in the assay on MCF7 breast, 95.7% and 99.8%; in the assay on HCT-116 colon, 97.3% and 100%; in the assay with HCC-2998 colon, 102%; in the assay on KM12 colon, 101% and 88.9%.

`O=C1NC(=O)C2(CCc3ccccc32)N1` (stereo not drawn): the growth was 111% and 95.6% in the assay with SR leukemia; 106% and 95.6% in the assay on RPMI-8226 leukemia; 110% and 102% in the assay on OVCAR-8 ovarian; 108% and 78.7% in the assay with OVCAR-5 ovarian; 103% and 108% in the assay with OVCAR-4 ovarian; 114% and 101% in the assay on SK-OV-3 ovarian. In addition, the growth is 119% and 106% in the assay with IGROV1 ovarian; 99.5% and 114% with OVCAR-3 ovarian; 121% in the assay with HS 578T breast; 109% and 92.5% with NCI/ADR-RES ovarian; 92.8% and 94.4% in the assay on T-47D breast; 115% and 98.1% in the assay with BT-549 breast. In addition, the growth is 107% and 129% in the assay on MDA-MB-435 melanoma; 117% in the assay with SW-620 colon; 92.9% and 110% in the assay on MCF7 breast; 113% and 96.3% with HCT-116 colon; 103% in the assay with HCC-2998 colon; 100% and 109% in the assay with KM12 colon.

As to `CCC(O)c1ccccc1` (stereo not drawn), the growth is 100% and 94.1% with SR leukemia; 192% with RPMI-8226 leukemia; 101% and 96.1% with OVCAR-8 ovarian; 106% and 108% with OVCAR-5 ovarian; 103% and 107% in the assay with OVCAR-4 ovarian; 121% and 105% in the assay on SK-OV-3 ovarian. Also, the growth was 109% and 108% with IGROV1 ovarian; 112% and 109% in the assay on OVCAR-3 ovarian; 81.8% and 93.6% in the assay with HS 578T breast; 112% and 118% with NCI/ADR-RES ovarian; 106% and 102% with T-47D breast; 133% with BT-549 breast. The growth with MDA-MB-435 melanoma is 89.8% and 107%; with SW-620 colon, 109% and 104%; in the assay on MCF7 breast, 103% and 95.6%; in the assay on HCT-116 colon, 86.7% and 108%; in the assay with HCC-2998 colon it was -87.7% (active); with KM12 colon it was 116% and 108%.

On to `O[C@H](c1cc(C(F)(F)F)nc2c(C(F)(F)F)cccc12)[C@@H]1CCCCN1`, for which the growth in the assay with SR leukemia was 11.7%; in the assay with RPMI-8226 leukemia, 70.1% and 79.2%; in the assay with OVCAR-8 ovarian, 80.3% and 64.2%; with OVCAR-5 ovarian, 79.5% and 69.3%; in the assay on OVCAR-4 ovarian it was 69.7% and 59.8%; in the assay with SK-OV-3 ovarian it was 79.1% and 74.6%. Also, the growth was 47.8% and 46.4% in the assay on IGROV1 ovarian; 68.1% and 55% in the assay on OVCAR-3 ovarian; 66.3% and 63% with HS 578T breast; 65.7% and 56.1% in the assay with NCI/ADR-RES ovarian; 43.6% and 64% in the assay on T-47D breast; 65.1% and 74.8% with BT-549 breast. Also, the growth is 64.2% and 69% with MDA-MB-435 melanoma; 71% and 74.1% in the assay on SW-620 colon; 21.3% and 13.3% with MCF7 breast; 44.1% and 45.2% in the assay on HCT-116 colon; 74.5% and 54.9% in the assay on HCC-2998 colon; 50.7% and 43.8% in the assay on KM12 colon.

As for `COc1ccc2ccccc2c1/C=N/N1CCCCC1`, the growth was 108% in the assay on SR leukemia; 91.3% with RPMI-8226 leukemia; 95.4% in the assay with OVCAR-8 ovarian; 98.7% in the assay on OVCAR-5 ovarian; 99.5% with OVCAR-4 ovarian; 111% with SK-OV-3 ovarian. The growth in the assay with IGROV1 ovarian is 116%; with OVCAR-3 ovarian it was 103%; with HS 578T breast, 98.5%; with NCI/ADR-RES ovarian it was 90.9%; with T-47D breast, 94.2%; in the assay with BT-549 breast, 102%. Further, the growth in the assay with MDA-MB-435 melanoma is 99.1%; in the assay with SW-620 colon it was 103%; in the assay with MCF7 breast it was 84%; with HCT-116 colon, 102%; in the assay on HCC-2998 colon, 109%; with KM12 colon, 108%.

For the compound `CCOC(=O)C(C(=O)OCC)C(c1ccccc1)N1CCN(c2ccccc2)CC1` (stereo not drawn), the growth in the assay with SR leukemia is 97.9% and 101%; in the assay with RPMI-8226 leukemia, 102% and 103%; in the assay with OVCAR-8 ovarian, 101% and 90.3%; with OVCAR-5 ovarian it was 112% and 111%; in the assay with OVCAR-4 ovarian, 102% and 113%; in the assay on SK-OV-3 ovarian, 115% and 108%. Moreover, the growth in the assay with IGROV1 ovarian was 107%; with OVCAR-3 ovarian, 123% and 120%; with HS 578T breast, 103% and 104%; in the assay on NCI/ADR-RES ovarian it was 107%; in the assay on T-47D breast, 108% and 98.7%; in the assay on BT-549 breast, 103% and 104%. The growth in the assay on MDA-MB-435 melanoma was 102% and 100%; in the assay on SW-620 colon, 113% and 111%; in the assay on MCF7 breast, 97.8% and 97.5%; with HCT-116 colon it was 98.3% and 99.3%; with HCC-2998 colon, 114% and 111%; in the assay with KM12 colon it was 111% and 98.6%.

`Cc1ncsc1CCO`: the growth is 104% and 111% in the assay on SR leukemia; 106% and 122% in the assay with RPMI-8226 leukemia; 104% and 97% in the assay on OVCAR-8 ovarian; 103% in the assay on OVCAR-5 ovarian; 120% and 116% in the assay with OVCAR-4 ovarian; 101% and 110% in the assay on SK-OV-3 ovarian. For the same compound, the growth with IGROV1 ovarian is 124% and 107%; with OVCAR-3 ovarian, 124% and 93.9%; in the assay on HS 578T breast it was 110% and 101%; in the assay on NCI/ADR-RES ovarian, 108% and 102%; in the assay on T-47D breast, 93.5% and 94.4%; with BT-549 breast it was 101% and 100%. In addition, the growth in the assay on MDA-MB-435 melanoma was 106% and 104%; in the assay on SW-620 colon it was 108% and 101%; in the assay on MCF7 breast, 109% and 96%; in the assay on HCT-116 colon, 112% and 102%; with KM12 colon it was 110% and 98.1%.

For the compound `Nc1n[nH]c(=S)n1-c1ccc(Cl)cc1`, the growth in the assay with SR leukemia is 96.6%; with RPMI-8226 leukemia, 80.8%; with OVCAR-8 ovarian, 100%; with OVCAR-5 ovarian, 98.6%; in the assay on OVCAR-4 ovarian, 99.5%; in the assay with SK-OV-3 ovarian it was 102%. The growth in the assay with IGROV1 ovarian is 110%; in the assay with OVCAR-3 ovarian, 100%; in the assay with HS 578T breast, 100%; in the assay with NCI/ADR-RES ovarian it was 100%; in the assay with T-47D breast, 97.6%; with BT-549 breast it was 92.5%. Moreover, the growth in the assay with MDA-MB-435 melanoma is 112%; in the assay on SW-620 colon, 97%; in the assay on MCF7 breast, 90.8%; in the assay on HCT-116 colon it was 95.4%; with KM12 colon it was 103%.

As to `O=C1c2ccccc2C(=O)N1/N=C/c1ccc2c(c1)OCO2`, the growth was 82% in the assay with SR leukemia; 88.5% in the assay on RPMI-8226 leukemia; 100% in the assay with OVCAR-8 ovarian; 93.1% with OVCAR-5 ovarian; 113% in the assay with OVCAR-4 ovarian; 97.5% in the assay with SK-OV-3 ovarian. In addition, the growth is 101% in the assay on IGROV1 ovarian; 108% with OVCAR-3 ovarian; 78.7% with HS 578T breast; 110% in the assay with NCI/ADR-RES ovarian; 99.9% in the assay on T-47D breast; 97.2% in the assay with BT-549 breast. For the same compound, the growth with MDA-MB-435 melanoma was 114%; with SW-620 colon, 107%; with MCF7 breast, 91.3%; in the assay on HCT-116 colon, 95%; with HCC-2998 colon it was 116%; with KM12 colon, 113%.
